Measured values published in PubChem BioAssay (NCI).
This is part of a sample that, as a whole, favours compounds with a hit. Of some 79,000 tested, about 15% had one in any assay. Active and inactive are the calls of the source. No stated cut-off is given here; in the data, active means growth inhibition above about 70%; inactive means the rest.

Tests used:
[1] = NCI Yeast Anticancer Drug Screen. Data for the rad50 strain (AID 155);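 further: 0% = growth of vehicle-only cultures of the same strain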; settings: S. cerevisiae rad50 strain growth inhibition, hits give high values
How it was run: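 Cells are treated with compound, grown, and their growth is then scored against vehicle-only cultures of the same repair-deficient yeast strain.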

[2] = NCI Yeast Anticancer Drug Screen. Data for the mec2-1 strain (AID 157); settings: S. cerevisiae mec2-1 strain, hits give high values
How it was run: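 mec2-1 yeast strain, carrying an alteration in DNA damage repair or cell cycle control, was exposed to compounds; growth inhibition was measured relative to vehicle-treated controls.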

[3] = NCI Yeast Anticancer Drug Screen. Data for the sgs1 mgt1 strain (AID 161);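 further: 0% = growth of cultures given vehicle only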; settings: S. cerevisiae sgs1 mgt1 strain, hits give high values
How it was run: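 Yeast cells carrying a defined DNA-repair defect were exposed to test compounds. Growth inhibition was measured relative to vehicle-treated controls.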

[4] = NCI Yeast Anticancer Drug Screen. Data for the cln2 rad14 strain (AID 165);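 further: 0% = growth equal to vehicle treated cultures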; settings: S. cerevisiae cln2 rad14 strain, hits give high values
How it was run: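 Yeast carrying cln2 and rad14 alterations (cell cycle control and DNA damage repair) were exposed to compounds. Growth inhibition was measured against vehicle-treated controls.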

[5] = NCI Yeast Anticancer Drug Screen. Data for the bub3 strain (AID 167); settings: S. cerevisiae bub3 mutant strain, hits give high values
How it was run: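 Part of a panel of yeast mutants defective in DNA damage repair or cell cycle regulation. Each strain is grown with compound, and inhibition is calculated relative to solvent-treated cultures.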

[6] = NCI Yeast Anticancer Drug Screen. Data for the mlh1 rad18 strain (AID 175); settings: S. cerevisiae mlh1 rad18 strain growth inhibition, hits give high values
How it was run: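 Growth inhibition of the yeast strain was measured after compound exposure and expressed relative to vehicle-treated controls. The strain carries defined defects in DNA damage repair.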

[7] = at 5.0 µM (retest, dose inferred, filed as 0.5)
[8] = at 50.0 µM (retest, dose inferred, filed as 5.0)

Measured: growth inhibition

Clc1ccc(C2SCc3nc4ccccc4n32)c(Cl)c1 (configuration not stated)
inactive: [1]; [7] -7% | [2]; [7] -6% | [3]; [7] 4% | [4]; [7] -17% | [5]; [7] 9% | [6]; [7] -10%
active: [1]; [8] 96% | [1]; at 50.0 µM 99% | [2]; [8] 97% | [2]; at 50.0 µM 99.1% | [3]; [8] 95% | [3]; at 50.0 µM 99.2% | [4]; [8] 98% | [4]; at 50.0 µM 97.9% | [5]; [8] 96% | [5]; at 50.0 µM 98.7% | [6]; [8] 94% | [6]; at 50.0 µM 71.9%

O=C1OCC/C1=C1/CCOC1
active: [1]; [7] 73% | [1]; [8] 97% | [1]; at 50.0 µM 99.2% | [2]; [8] 98% | [2]; at 50.0 µM 99.3% | [3]; [7] 82% | [3]; [8] 98% | [4]; [8] 97% | [4]; at 50.0 µM 98.8% | [5]; [8] 97% | [5]; at 50.0 µM 99.2% | [6]; [7] 78% | [6]; [8] 97% | [6]; at 50.0 µM 99.5%
inactive: [2]; [7] 65% | [3]; at 50.0 µM 50.3% | [4]; [7] 51% | [5]; [7] 61%

Cc1cccc2c1Oc1cc(Cl)ccc1C2NC(=O)CCN1CCN(CCO)CC1 (configuration not stated)
active: [6]; at 50.0 µM 70.3%
inactive: [1]; [7] 0% | [1]; [8] 29% | [1]; at 50.0 µM 38% | [2]; [7] -11% | [2]; [8] -13% | [2]; at 50.0 µM -0.05% | [3]; [7] -3% | [3]; [8] 6% | [3]; at 50.0 µM 38.1% | [4]; [7] 11% | [4]; [8] 26% | [4]; at 50.0 µM 25.6% | [5]; [7] -8% | [5]; [8] 11% | [5]; at 50.0 µM 39.4% | [6]; [7] 3% | [6]; [8] 29%

O=C(CNS(=O)(=O)Cc1ccccc1)NCC(=O)NNc1ccccc1
inactive: [1]; [7] 12% | [1]; [8] 55% | [1]; at 50.0 µM 59.5% | [2]; [7] 1% | [2]; [8] 29% | [2]; at 50.0 µM 29.4% | [3]; [7] -5% | [3]; [8] 63% | [3]; at 50.0 µM 58.2% | [4]; [7] 12% | [4]; [8] 40% | [4]; at 50.0 µM 44.4% | [5]; [7] 1% | [5]; [8] 53% | [5]; at 50.0 µM 20.1% | [6]; [7] 31%
active: [6]; [8] 76% | [6]; at 50.0 µM 81.7%

CCNC(=O)NNc1ncnc2c1c(-c1ccc(Cl)cc1)cn2-c1ccc(C)cc1
active: [1]; [8] 98% | [1]; at 50.0 µM 96.7% | [2]; [8] 98% | [2]; at 50.0 µM 97.7% | [3]; [8] 99% | [3]; at 50.0 µM 98.3% | [4]; [8] 97% | [4]; at 50.0 µM 96.5% | [5]; [8] 97% | [6]; [8] 98% | [6]; at 50.0 µM 97.2%
inactive: [1]; [7] -10% | [2]; [7] -11% | [3]; [7] 5% | [4]; [7] 7% | [5]; [7] 0% | [5]; at 50.0 µM 40% | [6]; [7] -17%

CN(C)CC/C(=N\Nc1ccc([N+](=O)[O-])cc1)c1ccccc1
inactive: [1]; [7] 12% | [1]; [8] 65% | [2]; [7] 8% | [3]; [7] 29% | [4]; [7] 1% | [4]; [8] 62% | [5]; [7] 8% | [6]; [7] 19%
active: [1]; at 50.0 µM 99.5% | [2]; [8] 86% | [2]; at 50.0 µM 84.4% | [3]; [8] 96% | [3]; at 50.0 µM 99.2% | [4]; at 50.0 µM 98.8% | [5]; [8] 98% | [5]; at 50.0 µM 99.7% | [6]; [8] 97% | [6]; at 50.0 µM 98.5%

O=C(NCC#CCO)C(F)(F)F
inactive: [1]; [7] -15% | [1]; [8] -1% | [1]; at 50.0 µM -0.9% | [2]; [7] -14% | [2]; [8] -18% | [2]; at 50.0 µM 13.2% | [3]; [7] -3% | [3]; [8] -8% | [3]; at 50.0 µM 11.7% | [4]; [7] 3% | [4]; [8] 9% | [4]; at 50.0 µM 47.8% | [5]; [7] -21% | [5]; [8] -5% | [5]; at 50.0 µM 11.1% | [6]; [7] -5% | [6]; [8] -10% | [6]; at 50.0 µM 45.1%

COc1cc(C(=O)C2OC2c2ccc(Cl)cc2)c([N+](=O)[O-])cc1OC (configuration not stated)
inactive: [1]; [7] 25% | [1]; [8] 51% | [1]; at 50.0 µM 54% | [2]; [7] 22% | [2]; [8] 47% | [2]; at 50.0 µM 26.4% | [3]; [7] 24% | [3]; [8] 61% | [3]; at 50.0 µM 54% | [4]; [7] 36% | [4]; [8] 57% | [4]; at 50.0 µM 58.5% | [5]; [7] 15% | [5]; [8] 51% | [5]; at 50.0 µM 36.8% | [6]; [7] 36% | [6]; at 50.0 µM 64.2%
active: [6]; [8] 85%

N#Cc1c2c(c(N=[N+]=[N-])n3c1nc1ccccc13)CCCC2
inactive: [1]; [7] 47% | [2]; [7] 36% | [3]; [7] 45% | [4]; [7] 28% | [5]; [7] 43% | [6]; [7] 50%
active: [1]; [8] 95% | [1]; at 50.0 µM 87.2% | [2]; [8] 98% | [2]; at 50.0 µM 92.3% | [3]; [8] 99% | [3]; at 50.0 µM 91.5% | [4]; [8] 97% | [4]; at 50.0 µM 90% | [5]; [8] 95% | [5]; at 50.0 µM 90.9% | [6]; [8] 98% | [6]; at 50.0 µM 89.7%
